Laboratory results reported in PubChem BioAssay (NCATS).
Where “and” joins values, the source holds several entries; their conditions need not be identical. Equal values may be shown once. Records with an inconclusive call do not appear. Some compounds were tested as several samples or in several runs, with calls that do not always agree. Calls of active or inactive are those of the source. Unless noted, calls follow the shape of the full dose curve.

Key:
[1] = qHTS assay for small molecule activators of the p53 signaling pathway (AID 651743; active = well fitted activation curve with a large enough effect in the signal ratio, not every such curve was filed as active; the % refers to the signal ratio; also: potency is read from the fitted curve at half-maximal effect; as to activation: series mostly up to about 92 µM; % of control where 0% means no effect); settings: HCT-116 p53RE-bla, beta-lactamase FRET ratio, 16 h; activation: stronger effect = higher value
Outline: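 Following 16 hours of compound exposure at 37 C, HCT-116 cells bearing the p53RE-bla reporter were loaded with LiveBLAzer B/G FRET substrate for 2 hours at room temperature and fluorescence intensity was recorded.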

[2] = qHTS assay for small molecule activators of the nuclear factor-kappa B (NF-kB) signaling pathway (AID 651749; active = well fitted activation curve with a large enough effect in the signal ratio; the % refers to the signal ratio; also: series mostly up to about 77 µM; % of control where 0% means no effect); settings: NF-kB-bla ME-180 cells, beta-lactamase FRET ratio, 16 h; stronger effect = higher value
Outline: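 In this qHTS format, compounds acting as activators increase NF-kB-driven beta-lactamase in ME-180 cells, measured as disrupted FRET after 16 hr exposure at 37C and 5% CO2.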

[3] = target: Tumor necrosis factor (Homo sapiens) (UniProt P01375); assay: qHTS assay to identify small molecules that stimulate Tumor Necrosis Factor-alpha (TNF-alpha) secretion (AID 651757; active = well fitted curve in the direction sought with a large enough effect in the signal ratio; the % refers to the signal ratio; also: 0% is about no effect)
Outline: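 Secreted TNF-alpha quantified by TR-FRET sandwich of two labeled anti-TNF-alpha antibodies, incubated 3 hr at room temperature. Preceded by 17 hr, 37 C compound treatment of THP-1 cells at 3000 cells/well.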

[4] = qHTS assay to identify small molecules that stimulate interleukin-8 (IL-8) secretion (AID 651758; active = well fitted activation curve with a large enough effect in the signal ratio; the % refers to the signal ratio; also: 0% is about no effect)
Outline: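 Compounds are added to THP-1 cells (2000 per well) and left 16 hrs at 37 C. A labeled anti-IL-8 antibody pair is then added, and IL-8 secretion is measured by time-resolved FRET after 1-3 hrs at room temperature.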

[5] = qHTS assay for small molecule agonists of the antioxidant response element (ARE) signaling pathway (AID 651741; active = well fitted activation curve with a large enough effect in the signal ratio; the % refers to the signal ratio; also: potency is read from the fitted curve at half-maximal effect; as to activation: % of control where 0% means no effect)
Outline: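 Stably integrated ARE-beta-lactamase reporter HepG2 cells; 16 h compound incubation, 37 C; LiveBLAzer FRET substrate 2 h at room temperature; fluorescence intensity.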

[6] = qHTS assay for small molecule disruptors of the mitochondrial membrane potential - 5 hr assay (AID 651755); also: nearly all actives have a fitted effect of over 40% in size; also: potency is read from the fitted curve at half-maximal effect
Outline: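 Read-out: ratiometric Mito-MPS fluorescence, green monomer (ex 490/em 535) vs red mitochondrial aggregate (ex 540/em 590). HepG2 cells treated 5 hr at 37C before 30 min dye loading.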

Sequence of Tumor necrosis factor (Homo sapiens) (P01375 whole entry, looked up): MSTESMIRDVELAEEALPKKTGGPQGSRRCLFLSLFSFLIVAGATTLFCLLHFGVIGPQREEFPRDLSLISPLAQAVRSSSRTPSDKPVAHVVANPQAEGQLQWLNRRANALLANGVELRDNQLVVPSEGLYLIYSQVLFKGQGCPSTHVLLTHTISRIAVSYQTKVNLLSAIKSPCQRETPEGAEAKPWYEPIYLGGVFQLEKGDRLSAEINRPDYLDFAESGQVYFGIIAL

**Q.** For `c1cc2ccc3cccc4ccc(c1)c2c34`, which activation [1] is on record?
**A.** 4.51% (inactive) and 2.05% (inactive)

**Q.** What about the activation [2] of the same compound?
**A.** -0.548% (inactive) and 0.897% (inactive)

**Q.** And the outcome [3]?
**A.** inactive

**Q.** And the outcome [4]?
**A.** inactive

**Q.** For `Nc1cccc2c(N)cccc12`, which Potency [5] is on record?
**A.** 27.3 µM (active)

**Q.** What about the Potency [6] of the same compound?
**A.** 5.96 µM (active)

**Q.** With `CCCCC(CC)COC(=O)c1ccccc1C(=O)OCC(CC)CCCC` (configuration not stated) as the compound, how does the activation [1] read?
**A.** -3.4% (inactive) and 2.22% (inactive)

**Q.** And the activation [2]?
**A.** 0.371% (inactive) and -1.46% (inactive)

**Q.** What about the Potency [6] of the same compound?
**A.** inactive

**Q.** And the outcome [3]?
**A.** inactive

**Q.** With `CS(=O)(=O)c1ccc(C(=O)C2C(=O)CCCC2=O)c([N+](=O)[O-])c1` as the compound, how does the Potency [5] read?
**A.** 54.5 µM (active)

**Q.** And the activation [1]?
**A.** -1.94% (inactive)

**Q.** And the activation [2]?
**A.** -0.467% (inactive)

**Q.** With `O=C(Nc1ccccc1-c1ccc(Cl)cc1)c1cccnc1Cl` as the compound, how does the activation [1] read?
**A.** -6.13% (inactive)

**Q.** And the activation [2]?
**A.** 0.368% (inactive)

**Q.** What does the source list for `CC(C)(O)C(=O)Nc1ccc([N+](=O)[O-])c(C(F)(F)F)c1`?
**A.** Potency [5]: 66.8 µM (active); activation [1]: 4.44% (inactive); Potency [6]: 26.6 µM (active)

**Q.** Which results are given for `COCCOCCO`?
**A.** Potency [5]: inactive; activation [2]: -0.521% (inactive) and -1.09% (inactive)

**Q.** Which activation [1] does the source give for `CCO/N=C(\CC)C1=C(O)CC(c2c(C)cc(C)cc2C)CC1=O` (configuration not stated) here?
**A.** 0.237% (inactive)

**Q.** What about the activation [2] of the same compound?
**A.** 0.436% (inactive)

**Q.** Which results are given for `C=CC(=O)NCNC(=O)C=C`?
**A.** Potency [5]: 37.6 µM (active) and 30.6 µM (active); activation [1]: -3.11% (inactive) and -4.69% (inactive); activation [2]: -0.065% (inactive) and -1.61% (inactive); outcome [3]: inactive; outcome [4]: inactive

**Q.** Which results are given for `O=[N+]([O-])c1cc([N+](=O)[O-])c2ccccc2c1`?
**A.** Potency [5]: 5.96 µM (active); activation [1]: -0.898% (inactive); activation [2]: -0.323% (inactive); outcome [3]: inactive

**Q.** For `O=S(=O)(O)C(F)(F)C(F)(F)C(F)(F)C(F)(F)F`, which Potency [5] is on record?
**A.** 30.6 µM (active) and inactive

**Q.** And the activation [1]?
**A.** -0.542% (inactive) and -4.63% (inactive)

**Q.** And the activation [2]?
**A.** -0.249% (inactive) and 0.21% (inactive)

**Q.** For `CCCCCCCCc1ccc(O)cc1`, which activation [1] is on record?
**A.** 0.0262% (inactive) and -2.23% (inactive)

**Q.** And the outcome [3]?
**A.** inactive

**Q.** Which Potency [5] does the source give for `COc1ccc(C(c2ccc(OC)cc2)C(Cl)(Cl)Cl)cc1` here?
**A.** 33.5 µM (active) and 61.1 µM (active)

**Q.** And the activation [1]?
**A.** 2.38% (inactive) and 0.818% (inactive)

**Q.** And the activation [2]?
**A.** 1.06% (inactive) and 0.442% (inactive) and 3.56% (inactive)

**Q.** And the Potency [6]?
**A.** 37.6 µM (active)

**Q.** What about the outcome [3] of the same compound?
**A.** inactive

**Q.** What about the outcome [4] of the same compound?
**A.** inactive

**Q.** Which activation [1] does the source give for `O=[N+]([O-])c1c(Cl)c(Cl)cc(Cl)c1Cl` here?
**A.** -1.29% (inactive)

**Q.** And the activation [2]?
**A.** -0.885% (inactive)

**Q.** What about the Potency [6] of the same compound?
**A.** inactive

**Q.** What about the outcome [3] of the same compound?
**A.** inactive

**Q.** And the outcome [4]?
**A.** inactive

**Q.** Which results are given for `O=S(=O)(c1ccc(Cl)cc1)c1ccc(Cl)cc1`?
**A.** Potency [5]: 66.8 µM (active); activation [1]: -0.565% (inactive) and -3.02% (inactive) and 0.243% (inactive); outcome [3]: inactive; outcome [4]: inactive

**Q.** With `C=CCC1=C(C)C(OC(=O)C2C(C=C(C)C)C2(C)C)CC1=O` (configuration not stated) as the compound, how does the activation [1] read?
**A.** 1.22% (inactive)

**Q.** And the activation [2]?
**A.** 0.983% (inactive) and 2.07% (inactive)

**Q.** With `CCCCCC[C@H]1C(=O)O[C@H](C)[C@H](NC(=O)c2cccc(NC=O)c2O)C(=O)O[C@@H](C)[C@@H]1OC(=O)CC(C)C` as the compound, how does the Potency [5] read?
**A.** 4.33 µM (active)

**Q.** And the Potency [1]?
**A.** 0.02 µM (active)

**Q.** What about the activation [2] of the same compound?
**A.** 2.55% (inactive)

**Q.** With `O=C(O)c1cc(Oc2ccc(C(F)(F)F)cc2Cl)ccc1[N+](=O)[O-]` as the compound, how does the Potency [5] read?
**A.** inactive

**Q.** What about the activation [2] of the same compound?
**A.** -1.27% (inactive)

**Q.** With `CCOCCOC(C)=O` as the compound, how does the Potency [5] read?
**A.** inactive

**Q.** What about the activation [1] of the same compound?
**A.** -0.566% (inactive)

**Q.** What about the outcome [3] of the same compound?
**A.** inactive

**Q.** Which Potency [5] does the source give for `CN(C)NC(=O)CCC(=O)O` here?
**A.** inactive

**Q.** And the activation [1]?
**A.** 0.825% (inactive) and -3.72% (inactive)

**Q.** What about the activation [2] of the same compound?
**A.** 0.502% (inactive) and -0.298% (inactive)

**Q.** What about the Potency [6] of the same compound?
**A.** inactive

**Q.** What about the outcome [3] of the same compound?
**A.** inactive

**Q.** With `CC(C)(c1ccc(O)cc1)c1ccc(O)cc1` as the compound, how does the Potency [5] read?
**A.** 42.2 µM (active) and 47.3 µM (active) and 30.6 µM (active)

**Q.** And the Potency [6]?
**A.** 33.5 µM (active)

**Q.** For `O=[N+]([O-])c1c2ccccc2cc2ccccc12`, which Potency [5] is on record?
**A.** 53.1 µM (active)

**Q.** And the activation [1]?
**A.** 4.5% (inactive)

**Q.** What about the Potency [6] of the same compound?
**A.** 29.8 µM (active)

**Q.** And the outcome [3]?
**A.** inactive

**Q.** For `Nc1ccc(Sc2ccc(N)cc2)cc1`, which Potency [6] is on record?
**A.** inactive

**Q.** For `CCCCOC(=O)c1ccccc1C(=O)OCc1ccccc1`, which Potency [5] is on record?
**A.** inactive

**Q.** And the activation [1]?
**A.** 1.28% (inactive) and 1.63% (inactive)

**Q.** What about the activation [2] of the same compound?
**A.** -1.25% (inactive) and 0.0084% (inactive)

**Q.** What about the Potency [6] of the same compound?
**A.** inactive

**Q.** And the outcome [3]?
**A.** inactive

**Q.** And the outcome [4]?
**A.** inactive

**Q.** With `Nc1ccc([N+](=O)[O-])cc1O` as the compound, how does the Potency [5] read?
**A.** 13.3 µM (active) and 15.4 µM (active)

**Q.** And the Potency [6]?
**A.** 37.6 µM (active)

**Q.** With `O=C(O)CCCOc1ccc(Cl)cc1Cl` as the compound, how does the activation [1] read?
**A.** 3.34% (inactive)
